# Test results as given in the supplement of paper PMC9023506.
# Where a name gives a salt, the structure may show the parent alone.
# Legend:
# Conditions in all cases: 10 µM; exposure time: 3 h pre-incubation + 3 h imaging
# [1] = system: Danio rerio larvae (5 dpf); test: excitability to 1-s acoustic pulses, difference vs DMSO (percentage points (treated minus DMSO)); higher = more of the behaviour than the DMSO vehicle control
# Summary of the method: (§1)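 Library drugs were diluted 1000× from DMSO stocks into egg water to reach 10 µM and applied to 5-dpf wild-type zebrafish larvae in 96-well ProxiPlates, 48 larvae per drug. The larvae stayed exposed for 3 h before imaging and for the 3 h of imaging at 28.5 °C. Behaviour scores, given in percentage points, are the treated mean minus the vehicle mean for movement and upper-half location.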
# [2] = system: Danio rerio larvae (5 dpf); test: activity during first hour (no stimuli), difference vs DMSO (percentage points (treated minus DMSO)); higher = more of the behaviour than the DMSO vehicle control
# Summary of the method: as §1
# [3] = system: Danio rerio larvae (5 dpf); test: startle response to 20-s acoustic pulses, difference vs DMSO (percentage points (treated minus DMSO)); higher = more of the behaviour than the DMSO vehicle control
# Summary of the method: as §1
# [4] = system: Danio rerio larvae (5 dpf); test: activity during period 15 (no stimuli), difference vs DMSO (percentage points (treated minus DMSO)); higher = more of the behaviour than the DMSO vehicle control
# Summary of the method: as §1
# [5] = system: Danio rerio larvae (5 dpf); test: optomotor response to fast red moving lines, difference vs DMSO (percentage points (treated minus DMSO)); higher = more of the behaviour than the DMSO vehicle control
# Summary of the method: as §1
# [6] = system: Danio rerio larvae (5 dpf); test: optomotor response to green moving lines, difference vs DMSO (percentage points (treated minus DMSO)); higher = more of the behaviour than the DMSO vehicle control
# Summary of the method: as §1
# [7] = system: Danio rerio larvae (5 dpf); test: habituation to 1-s acoustic pulses, difference vs DMSO (percentage points (treated minus DMSO)); higher = more of the behaviour than the DMSO vehicle control
# Summary of the method: as §1
# [8] = system: Danio rerio larvae (5 dpf); test: optomotor response to red moving lines, difference vs DMSO (percentage points (treated minus DMSO)); higher = more of the behaviour than the DMSO vehicle control
# Summary of the method: as §1
# [9] = system: Danio rerio larvae (5 dpf); test: optomotor response to blue moving lines, difference vs DMSO (percentage points (treated minus DMSO)); higher = more of the behaviour than the DMSO vehicle control
# Summary of the method: as §1
compound,measurement,setting,value
O=c1[nH]c(=O)n([C@H]2C[C@H](O)[C@@H](CO)O2)cc1C(F)(F)F [Trifluorothymidine],excitability to 1-s acoustic pulses,[1],2.88
same,activity during first hour,[2],1.96
same,startle response to 20-s acoustic pulses,[3],1.37
CC(=O)O[C@]1(C(C)=O)CC[C@H]2[C@@H]3C=C(C)C4=CC(=O)CC[C@]4(C)[C@H]3CC[C@@]21C [Megestrol Acetate],excitability to 1-s acoustic pulses,[1],14.4
same,activity during period 15,[4],-0.283
same,activity during first hour,[2],-14.3
same,startle response to 20-s acoustic pulses,[3],-15.1
same,optomotor response,[5],-10.3
COc1ccccc1OCC(O)CN1CCN(CC(=O)Nc2c(C)cccc2C)CC1 (configuration not stated) [Ranolazine dihydrochloride],activity during period 15,[4],3.22
same,activity during first hour,[2],10.4
same,optomotor response to green moving lines,[6],-0.274
same,startle response to 20-s acoustic pulses,[3],2.42
same,optomotor response,[5],9.26
CCc1ccc(CCOc2ccc(CC3SC(=O)NC3=O)cc2)nc1 (configuration not stated) [Pioglitazone hydrochloride],habituation to 1-s acoustic pulses,[7],0.476
same,excitability to 1-s acoustic pulses,[1],6.94
same,optomotor response to red moving lines,[8],-7.97
same,optomotor response to blue moving lines,[9],-1.78
same,optomotor response to green moving lines,[6],-7.6
Cn1cnc([N+](=O)[O-])c1Sc1ncnc2[nH]cnc12 [Azathioprine],optomotor response to red moving lines,[8],3.86
CNC(=O)c1ccccc1Sc1ccc2c(/C=C/c3ccccn3)n[nH]c2c1 [Axitinib],activity during first hour,[2],-2.72
same,optomotor response to blue moving lines,[9],13.5
same,startle response to 20-s acoustic pulses,[3],-7.73
O=C(O)CCCc1ccccc1 [Sodium 4-Phenylbutyrate],habituation to 1-s acoustic pulses,[7],-4.19
same,activity during first hour,[2],3.48
same,optomotor response to blue moving lines,[9],3.11
same,optomotor response,[5],-11
C[C@H](Cc1cc2c(c(C(N)=O)c1)N(CCCO)CC2)NCCOc1ccccc1OCC(F)(F)F [Silodosin],excitability to 1-s acoustic pulses,[1],21.7
same,activity during period 15,[4],-7.59
same,activity during first hour,[2],-1.39
same,optomotor response to green moving lines,[6],1.5
same,optomotor response,[5],11.4
Cc1ccccc1C(=O)Nc1ccc(C(=O)N2CCCC(O)c3cc(Cl)ccc32)c(C)c1 (configuration not stated) [Tolvaptan],excitability to 1-s acoustic pulses,[1],6.31
same,activity during period 15,[4],-8.09
same,activity during first hour,[2],1.26
same,startle response to 20-s acoustic pulses,[3],3.71
Nc1cccc2c1CN(C1CCC(=O)NC1=O)C2=O (configuration not stated) [Lenalidomide],habituation to 1-s acoustic pulses,[7],-1.09
same,excitability to 1-s acoustic pulses,[1],-2.77
same,optomotor response to red moving lines,[8],6.24
same,optomotor response to blue moving lines,[9],3.02
Cc1cccc(CN2CCN(C(c3ccccc3)c3ccc(Cl)cc3)CC2)c1 (configuration not stated) [Meclizine dihydrochloride],excitability to 1-s acoustic pulses,[1],9.5
same,optomotor response to red moving lines,[8],-10.1
same,optomotor response to blue moving lines,[9],-6.39
same,optomotor response,[5],-10.8
O=C(Nc1c(Cl)cncc1Cl)c1ccc(OC(F)F)c(OCC2CC2)c1 [Roflumilast],habituation to 1-s acoustic pulses,[7],-1.13
same,optomotor response to red moving lines,[8],0.247
same,optomotor response to blue moving lines,[9],-1.76
same,optomotor response to green moving lines,[6],-11.7
same,startle response to 20-s acoustic pulses,[3],1.99
N#Cc1ccc2[nH]cc(CCCCN3CCN(c4ccc5oc(C(N)=O)cc5c4)CC3)c2c1 [Vilazodone hydrochloride],activity during first hour,[2],-24.1
same,optomotor response to green moving lines,[6],-30.3
same,startle response to 20-s acoustic pulses,[3],-6.5
CCc1nc(N)nc(N)c1-c1ccc(Cl)cc1 [Pyrimethamine],habituation to 1-s acoustic pulses,[7],5.04
same,excitability to 1-s acoustic pulses,[1],6.41
same,activity during period 15,[4],-4.35
same,optomotor response,[5],9.74
C=C1[C@H](CO)[C@@H](O)C[C@@H]1n1cnc2c(=O)[nH]c(N)nc21 [Entecavir],optomotor response to blue moving lines,[9],11.4
same,optomotor response to green moving lines,[6],0.498
same,startle response to 20-s acoustic pulses,[3],3.11
same,optomotor response,[5],-0.927
CC(=O)NC[C@H]1CN(c2ccc(N3CCOCC3)c(F)c2)C(=O)O1 [Linezolid],activity during period 15,[4],-1.07
same,optomotor response to blue moving lines,[9],-4.03
same,startle response to 20-s acoustic pulses,[3],2.02
CC[C@H](C)C(=O)O[C@H]1C[C@@H](C)C=C2C=C[C@H](C)[C@H](CC[C@@H]3C[C@@H](O)CC(=O)O3)[C@H]21 [Lovastatin],habituation to 1-s acoustic pulses,[7],-1.04
same,excitability to 1-s acoustic pulses,[1],12.6
same,optomotor response to green moving lines,[6],-3.13
CCCCNc1cc(C(=O)O)cc(S(N)(=O)=O)c1Oc1ccccc1 [Bumetanide],habituation to 1-s acoustic pulses,[7],-0.875
same,optomotor response to blue moving lines,[9],3.8
same,optomotor response,[5],-7.16
COc1cccc2c1C(=O)c1c(O)c3c(c(O)c1C2=O)C[C@@](O)(C(=O)CO)C[C@@H]3O[C@H]1C[C@H](N)[C@H](O)[C@H](C)O1 [Doxorubicin hydrochloride],habituation to 1-s acoustic pulses,[7],3.26
same,excitability to 1-s acoustic pulses,[1],13.8
same,optomotor response to blue moving lines,[9],3.86
same,optomotor response,[5],6.53
OCc1cc(C(O)CNCCCCCCOCCCCc2ccccc2)ccc1O (configuration not stated) [Salmeterol xinafoate],optomotor response to green moving lines,[6],-6.89
CCCCCCCCc1ccc(CCC(N)(CO)CO)cc1,habituation to 1-s acoustic pulses,[7],3.87
same,excitability to 1-s acoustic pulses,[1],14.4
same,optomotor response to green moving lines,[6],-1.15
same,optomotor response,[5],10.4
Cc1nc(Nc2ncc(C(=O)Nc3c(C)cccc3Cl)s2)cc(N2CCN(CCO)CC2)n1 [Dasatinib],activity during period 15,[4],-15.1
same,optomotor response,[5],-12.1
COc1ccccc1Oc1c(NS(=O)(=O)c2ccc(C(C)(C)C)cc2)nc(-c2ncccn2)nc1OCCO [Bosentan],activity during period 15,[4],-4.44
same,optomotor response to green moving lines,[6],-5.7
CC(=O)O[C@H]1C(=O)[C@@]2(C)[C@H]([C@H](OC(=O)c3ccccc3)[C@]3(O)C[C@H](OC(=O)[C@H](O)[C@@H](NC(=O)c4ccccc4)c4ccccc4)C(C)=C1C3(C)C)[C@]1(OC(C)=O)CO[C@@H]1C[C@@H]2O [Taxol],activity during period 15,[4],-4.11
same,optomotor response to blue moving lines,[9],-0.599
COCCc1ccc(OCC(O)CNC(C)C)cc1 (configuration not stated) [Metoprolol tartrate],optomotor response to green moving lines,[6],0.682
CC(C)N(CCCCOCC(=O)NS(C)(=O)=O)c1cnc(-c2ccccc2)c(-c2ccccc2)n1 [Selexipag],excitability to 1-s acoustic pulses,[1],5.77
same,optomotor response to blue moving lines,[9],-1.72
same,optomotor response to green moving lines,[6],-4.69
